The structures appear in SMILES notation. Where “and” joins values, the source holds several entries; their conditions need not be identical. Equal entries are not always repeated. Among all 83,000 compounds or so, about 780 (0.94%) were called active.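 Rule for the calls: active = mean inhibition of at least 50% with a set share of replicates also reaching that level; inconclusive = no clear call, values can overlap the other calls; inactive = the rest.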 Only a selection was taken, and actives are over-represented in it overall.

The assay is described as follows: inhibitors of CD40-induced NF-kB signaling, primary screen, BL2 cells, luciferase reporter, single point (AID 1053188).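 Note: 0% = neutral control wells and 100% = IKK inhibitor VII at 50 µM.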 As to conditions: CD40L-induced, 4 h, at 10 µM, stronger effect = higher value. In general terms: Reporter assays use an easily measured gene product as a stand-in for the process of interest.
Broadly, the inhibition is the change of the read-out against control, counted positive when it falls. As for `CCC(C)(O)C(=O)OC1C(=O)OC2CC3C(C)=CC(=O)C(O)C3(C)C3C4(O)OCC23C1C(C)C4O` (stereo not given), the inhibition was 107% (active).
The figure for `Cc1nn(-c2ccccc2)c(C)c1NC(=O)COC(=O)Cc1ccccc1` is 3.56% (inactive); for `Cc1nc2ccc(N3CCN(C)CC3)cc2nc1C` it is -20.7% (inactive); for `CC(=O)OC1C2(CC3N4C(=O)C5(CO)SSC4(CC31O)C(=O)N5C)OC(C)C(C)(C)C2=O` (stereo not given) it is 107% (active).
The figure for `CC(=O)N1C[C@@H]2C(c3ccc(Br)cc3)[C@H](C1)N2C` (stereo not given in full) is -3.1% (inactive) and 2.67% (inactive); for `Cc1cc(C(=O)OCC(=O)Nc2c(F)cccc2F)c(C)n1C1CC1` it is -11.1% (inactive); for `N=c1ccccn1Cc1ccccc1` it is 5.42% (inactive).
In the case of `c1ccc(CC2CCCCN2)cc1` (stereo not given) it was -1.33% (inactive).
Take `Cc1ccc(C(C)C)c(OCC(=O)N2CCN(CC(=O)N3CCOCC3)CC2)c1`: the inhibition is -7.63% (inactive).
The figure for `CCOC(=O)C1(CCc2ccccc2)CCN(Cc2ccco2)CC1` is 11.2% (inactive).

For the origin of these results see PubChem BioAssay AID1053188 (Broad Institute, 2014).
